The text below walks through data of publication PMC8384837, “Expanding the binding specificity for RNA recognition by a PUF domain”.

Assay in all cases: yeast three-hybrid, YBZ-1, SC-Leu-His + 0.5 mM 3-AT, 4 days
What all share (settings): tags: N-Gal4 AD-HA kept; label: inside an RPR1-promoter hybrid RNA with tandem MS2 sites; ssRNA

For one experiment, the target named is PUM1 PUF domain R4-DFI (Homo sapiens, UniProt Q14671 828-1176, N971D;H972F;Q975I). In outline: (§1)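 The interaction score is the logarithmic change in variant frequency from input to selection. It uses log2, with a pseudocount of 1 for absent variants, and frequencies came from PCR-amplified, Illumina-sequenced repeat regions. The libraries were Pumilio-1 PUF domains randomized at the three base-contacting residues per repeat, co-expressed with matching RNA elements in strain YBZ-1 (LexA–MS2 coat fusion, HIS3 reporter). Plating lasted four days on SC-Leu (input) or SC-Leu-His + 0.5 mM 3-AT (selection).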

The next experiment concerns the target PUM1 PUF domain R4-EYQ (Homo sapiens, UniProt Q14671 828-1176, N971E;H972Y). In outline: as §1
A further experiment deals with PUM1 PUF domain R4-SNV (Homo sapiens, UniProt Q14671 828-1176, N971S;H972N;Q975V). The method in brief: as §1
The next experiment deals with PUM1 PUF domain R4-PFA (Homo sapiens, UniProt Q14671 828-1176, N971P;H972F;Q975A). The method in brief: as §1
In a further experiment the target is PUM1 PUF domain R5-RCM (Homo sapiens, UniProt Q14671 828-1176, C1007R;R1008C;Q1011M). In outline: as §1
The target in another experiment is PUM1 PUF domain R4-TPE (Homo sapiens, UniProt Q14671 828-1176, N971T;H972P;Q975E). The method in brief:
as §1

For a further experiment, the target named is PUM1 PUF domain R4-GQG (Homo sapiens, UniProt Q14671 828-1176, N971G;H972Q;Q975G). In outline: as §1
A further experiment deals with PUM1 PUF domain R3-ASE (Homo sapiens, UniProt Q14671 828-1176, C935A;R936S;Q939E). In outline:
as §1

The target of another experiment is PUM1 PUF domain R3-WCS (Homo sapiens, UniProt Q14671 828-1176, C935W;R936C;Q939S). The method in brief:
as §1

A further experiment concerns the target PUM1 PUF domain R3-FRV (Homo sapiens, UniProt Q14671 828-1176, C935F;Q939V). In outline: as §1
A further experiment concerns the target PUM1 PUF domain R7-HFP (Homo sapiens, UniProt Q14671 828-1176, S1079H;N1080F;E1083P). The method in brief: as §1
A further experiment deals with PUM1 PUF domain R7-QSR (Homo sapiens, UniProt Q14671 828-1176, S1079Q;N1080S;E1083R). In outline: as §1
The next experiment has as its target PUM1 PUF domain R7-TSV (Homo sapiens, UniProt Q14671 828-1176, S1079T;N1080S;E1083V). The method in brief: as §1
Another experiment has as its target T1, PUM1 PUF domain R6-LFS (Homo sapiens, UniProt Q14671 828-1176, N1043L;Y1044F;Q1047S).
T1 sequence: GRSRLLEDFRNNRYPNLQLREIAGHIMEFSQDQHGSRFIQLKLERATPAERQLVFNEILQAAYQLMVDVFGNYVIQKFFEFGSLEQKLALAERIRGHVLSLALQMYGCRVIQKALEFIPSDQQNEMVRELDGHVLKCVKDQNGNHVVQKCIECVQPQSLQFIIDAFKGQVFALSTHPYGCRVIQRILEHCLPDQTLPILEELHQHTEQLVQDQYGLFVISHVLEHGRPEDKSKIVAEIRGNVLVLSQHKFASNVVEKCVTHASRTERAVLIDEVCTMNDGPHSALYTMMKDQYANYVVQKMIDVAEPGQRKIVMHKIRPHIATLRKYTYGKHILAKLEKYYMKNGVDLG
The method in brief: as §1

A further experiment concerns the target PUM1 PUF domain R3-VWC (Homo sapiens, UniProt Q14671 828-1176, C935V;R936W;Q939C). The method in brief: as §1
The target in another experiment is PUM1 PUF domain R8-LRK (Homo sapiens, UniProt Q14671 828-1176, N1122L;Y1123R;Q1126K). In outline:
as §1

The target in a further experiment is PUM1 PUF domain R4-NRC (Homo sapiens, UniProt Q14671 828-1176, H972R;Q975C). In outline: as §1
In the next experiment the target is PUM1 PUF domain R5-TTR (Homo sapiens, UniProt Q14671 828-1176, C1007T;R1008T;Q1011R). The method in brief:
as §1

In another experiment the target is PUM1 PUF domain R8-PWA (Homo sapiens, UniProt Q14671 828-1176, N1122P;Y1123W;Q1126A). The method in brief: as §1
In a further experiment the target is PUM1 PUF domain R3-ARH (Homo sapiens, UniProt Q14671 828-1176, C935A;Q939H). In outline: as §1

“GGCUAGAACUAGUGGAUCCCCCGGCGCCCGGCGGCUCGAGCCCGGGUAAGUGUACAUAGUCUGCAUGCCGCCGGGCGCCAUGCCUGCAGGUCGACUCUAGAAAACAUG”: the binding signal with PUM1 PUF domain R4-DFI is 3.24 log2 enrichment (interaction score); with PUM1 PUF domain R4-EYQ, 3.27 log2 enrichment (interaction score); with PUM1 PUF domain R4-SNV, 3.34 log2 enrichment (interaction score); with PUM1 PUF domain R4-PFA, 3.34 log2 enrichment (interaction score).
As for “GGCUAGAACUAGUGGAUCCCCCGGCGCCCGGCGGCUCGAGCCCGGGUAAGUGUGAAUAGUCUGCAUGCCGCCGGGCGCCAUGCCUGCAGGUCGACUCUAGAAAACAUG”, the binding signal with PUM1 PUF domain R5-RCM is 1.67 log2 enrichment (interaction score).
For the sequence “GGCUAGAACUAGUGGAUCCCCCGGCGCCCGGCGGCUCGAGCCCGGGUAAGUGUAUAUAGUCUGCAUGCCGCCGGGCGCCAUGCCUGCAGGUCGACUCUAGAAAACAUG”, the binding signal with PUM1 PUF domain R4-TPE was 3.03 log2 enrichment (interaction score); in the experiment with PUM1 PUF domain R4-SNV, 3.72 log2 enrichment (interaction score); with PUM1 PUF domain R4-GQG, 2.39 log2 enrichment (interaction score); with PUM1 PUF domain R4-PFA, 4.96 log2 enrichment (interaction score).
With “GGCUAGAACUAGUGGAUCCCCCGGCGCCCGGCGGCUCGAGCCCGGGUAAGUGUAAGUAGUCUGCAUGCCGCCGGGCGCCAUGCCUGCAGGUCGACUCUAGAAAACAUG”, the results for the binding signal with PUM1 PUF domain R3-ASE, in the experiment with PUM1 PUF domain R3-WCS and with PUM1 PUF domain R3-FRV were 4.6 log2 enrichment (interaction score), 2.96 log2 enrichment (interaction score) and 4.5 log2 enrichment (interaction score), respectively.
Take “GGCUAGAACUAGUGGAUCCCCCGGCGCCCGGCGGCUCGAGCCCGGGUAAGUCUAAAUAGUCUGCAUGCCGCCGGGCGCCAUGCCUGCAGGUCGACUCUAGAAAACAUG”: the binding signal in the experiment with PUM1 PUF domain R7-HFP is 4.02 log2 enrichment (interaction score).
“GGCUAGAACUAGUGGAUCCCCCGGCGCCCGGCGGCUCGAGCCCGGGUAAGUUUAAAUAGUCUGCAUGCCGCCGGGCGCCAUGCCUGCAGGUCGACUCUAGAAAACAUG”: the binding signal with PUM1 PUF domain R7-QSR is 3.84 log2 enrichment (interaction score); in the experiment with PUM1 PUF domain R7-TSV, 2.77 log2 enrichment (interaction score).
Consider “GGCUAGAACUAGUGGAUCCCCCGGCGCCCGGCGGCUCGAGCCCGGGUAAGUGAAAAUAGUCUGCAUGCCGCCGGGCGCCAUGCCUGCAGGUCGACUCUAGAAAACAUG”, for which, in the experiment with PUM1 PUF domain R6-LFS, the binding signal is 5.7 log2 enrichment (interaction score).
For “GGCUAGAACUAGUGGAUCCCCCGGCGCCCGGCGGCUCGAGCCCGGGUAAGUGUAAUUAGUCUGCAUGCCGCCGGGCGCCAUGCCUGCAGGUCGACUCUAGAAAACAUG”, the binding signal with PUM1 PUF domain R3-VWC is 3.83 log2 enrichment (interaction score); with PUM1 PUF domain R3-WCS, 1.01 log2 enrichment (interaction score); with PUM1 PUF domain R3-FRV, 1.27 log2 enrichment (interaction score).
For “GGCUAGAACUAGUGGAUCCCCCGGCGCCCGGCGGCUCGAGCCCGGGUAAGUGUAAAUAGUCUGCAUGCCGCCGGGCGCCAUGCCUGCAGGUCGACUCUAGAAAACAUG”, the binding signal is 1.28 log2 enrichment (interaction score) in the experiment with PUM1 PUF domain R8-LRK; 1.61 log2 enrichment (interaction score) with PUM1 PUF domain R4-EYQ; 1.05 log2 enrichment (interaction score) in the experiment with PUM1 PUF domain R4-SNV; 3.78 log2 enrichment (interaction score) with PUM1 PUF domain R4-NRC; 0.63 log2 enrichment (interaction score) with PUM1 PUF domain R5-TTR; 2.2 log2 enrichment (interaction score) with PUM1 PUF domain R8-PWA. Moreover, the binding signal was 1.98 log2 enrichment (interaction score) in the experiment with PUM1 PUF domain R6-LFS, 4.95 log2 enrichment (interaction score) in the experiment with PUM1 PUF domain R4-PFA, 3.26 log2 enrichment (interaction score) in the experiment with PUM1 PUF domain R3-ARH and 0.77 log2 enrichment (interaction score) in the experiment with PUM1 PUF domain R5-RCM.
For “GGCUAGAACUAGUGGAUCCCCCGGCGCCCGGCGGCUCGAGCCCGGGUAAGCGUAAAUAGUCUGCAUGCCGCCGGGCGCCAUGCCUGCAGGUCGACUCUAGAAAACAUG”, the binding signal with PUM1 PUF domain R8-LRK was 2.19 log2 enrichment (interaction score); with PUM1 PUF domain R8-PWA, 2.7 log2 enrichment (interaction score).
For the sequence “GGCUAGAACUAGUGGAUCCCCCGGCGCCCGGCGGCUCGAGCCCGGGUAAGUGUCAAUAGUCUGCAUGCCGCCGGGCGCCAUGCCUGCAGGUCGACUCUAGAAAACAUG”, the binding signal is 6.52 log2 enrichment (interaction score) with PUM1 PUF domain R5-TTR and 3.2 log2 enrichment (interaction score) with PUM1 PUF domain R5-RCM.
Regarding “GGCUAGAACUAGUGGAUCCCCCGGCGCCCGGCGGCUCGAGCCCGGGUAAGUGUUAAUAGUCUGCAUGCCGCCGGGCGCCAUGCCUGCAGGUCGACUCUAGAAAACAUG”, in the experiment with PUM1 PUF domain R5-TTR, the binding signal was 2.44 log2 enrichment (interaction score).
